Reference: paper PMC7862700, “An all-to-all approach to the identification of sequence-specific readers for epigenetic DNA modifications on cytosine”

Assays:
Test in all cases: DAPPL (digital affinity profiling via proximity ligation, sequencing); 10 mM Tris-HCl pH 7.5, 50 mM NaCl, 1 mM DTT, 4% glycerol, room temperature, 30 min; GST-TFs on glutathione beads, 16-mer random dsDNA library, 0.1% formaldehyde crosslink after washing; high values mean tight binding
FLI1 = target: T1, FLI1 (Homo sapiens, UniProt Q01543 1-452); conditions: protein: recombinant; tags: N-terminal GST; dsDNA, one strand shown
T1 sequence: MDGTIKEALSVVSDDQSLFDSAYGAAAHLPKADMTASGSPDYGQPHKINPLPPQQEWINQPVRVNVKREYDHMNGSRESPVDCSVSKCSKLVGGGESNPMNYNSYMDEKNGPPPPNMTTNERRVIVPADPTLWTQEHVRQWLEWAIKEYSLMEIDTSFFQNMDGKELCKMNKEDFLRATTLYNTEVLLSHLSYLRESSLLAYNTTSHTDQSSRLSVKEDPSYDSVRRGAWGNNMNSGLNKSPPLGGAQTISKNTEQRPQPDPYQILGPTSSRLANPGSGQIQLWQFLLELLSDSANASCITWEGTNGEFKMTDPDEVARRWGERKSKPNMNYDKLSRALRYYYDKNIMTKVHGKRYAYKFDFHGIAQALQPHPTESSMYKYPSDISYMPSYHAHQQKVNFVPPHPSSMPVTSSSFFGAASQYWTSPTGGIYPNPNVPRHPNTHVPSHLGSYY
Procedure, shortened: (§1)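 Pools of DNA-barcoded human transcription factors, expressed in yeast as GST fusions on glutathione beads and combined with a tag-only sample, were incubated with 200 nmole of a 16-mer random double-stranded DNA library. Incubation took 30 min at room temperature in Tris/NaCl/DTT/glycerol buffer and was followed by washing, 0.1% formaldehyde crosslinking, proximity ligation (BsaI/T4 ligase, 1 h, 37 °C), PCR amplification and sequencing on an Illumina NextSeq500. Binding signal is the ratio of a hexamer's read frequency for a factor to its frequency for the tag-only sample.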

ELK1 = target: T2, ELK1 (Homo sapiens, UniProt P19419 1-428); conditions: protein: recombinant; tags: N-terminal GST; dsDNA, one strand shown
T2 sequence: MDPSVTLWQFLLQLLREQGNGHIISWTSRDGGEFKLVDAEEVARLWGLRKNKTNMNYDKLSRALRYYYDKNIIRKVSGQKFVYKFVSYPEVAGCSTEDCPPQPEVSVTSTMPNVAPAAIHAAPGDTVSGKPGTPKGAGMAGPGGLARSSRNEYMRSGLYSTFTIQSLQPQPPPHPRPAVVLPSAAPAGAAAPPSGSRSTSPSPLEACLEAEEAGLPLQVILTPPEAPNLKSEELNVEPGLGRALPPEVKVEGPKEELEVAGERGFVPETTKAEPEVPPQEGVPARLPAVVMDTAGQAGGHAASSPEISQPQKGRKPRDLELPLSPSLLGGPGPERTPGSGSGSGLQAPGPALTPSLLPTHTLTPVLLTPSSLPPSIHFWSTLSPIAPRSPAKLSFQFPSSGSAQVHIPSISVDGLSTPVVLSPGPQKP
Procedure, shortened: as §1

GABPA = target: T3, GABPA (Homo sapiens, UniProt Q06546 1-454); conditions: protein: recombinant; tags: N-terminal GST; dsDNA, one strand shown
T3 sequence: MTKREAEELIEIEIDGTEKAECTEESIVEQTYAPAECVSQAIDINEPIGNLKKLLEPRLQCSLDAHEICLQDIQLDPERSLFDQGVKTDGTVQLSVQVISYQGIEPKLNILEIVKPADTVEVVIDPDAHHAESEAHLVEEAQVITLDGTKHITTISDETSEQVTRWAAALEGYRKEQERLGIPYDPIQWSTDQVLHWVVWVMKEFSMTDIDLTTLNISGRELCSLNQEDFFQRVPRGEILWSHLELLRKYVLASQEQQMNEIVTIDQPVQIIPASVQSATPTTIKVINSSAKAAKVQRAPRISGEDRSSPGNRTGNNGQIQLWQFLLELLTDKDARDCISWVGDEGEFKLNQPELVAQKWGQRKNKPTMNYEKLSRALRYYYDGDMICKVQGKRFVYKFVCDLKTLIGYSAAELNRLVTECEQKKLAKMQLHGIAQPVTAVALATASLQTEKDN
Procedure, shortened: as §1

ERG = target: T4, ERG (Homo sapiens, UniProt P11308 1-479); conditions: protein: recombinant; tags: N-terminal GST; dsDNA, one strand shown
T4 sequence: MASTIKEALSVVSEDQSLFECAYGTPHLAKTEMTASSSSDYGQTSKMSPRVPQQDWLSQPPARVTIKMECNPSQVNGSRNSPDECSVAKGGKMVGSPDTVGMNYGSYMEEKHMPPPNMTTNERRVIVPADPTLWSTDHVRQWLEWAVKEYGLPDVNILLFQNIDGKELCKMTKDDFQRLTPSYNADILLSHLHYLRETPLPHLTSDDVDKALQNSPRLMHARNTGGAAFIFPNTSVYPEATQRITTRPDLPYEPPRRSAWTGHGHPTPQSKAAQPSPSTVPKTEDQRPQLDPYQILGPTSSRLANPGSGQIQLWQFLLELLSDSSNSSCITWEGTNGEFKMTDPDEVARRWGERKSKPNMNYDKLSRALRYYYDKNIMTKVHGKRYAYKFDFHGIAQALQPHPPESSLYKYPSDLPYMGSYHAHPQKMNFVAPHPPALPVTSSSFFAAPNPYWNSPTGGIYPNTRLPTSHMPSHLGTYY
Procedure, shortened: as §1

ELF1 = ELF1 (Homo sapiens, UniProt P32519 1-619); conditions: protein: recombinant; tags: N-terminal GST; dsDNA, one strand shown
Chain of ELF1 (P32519 whole entry): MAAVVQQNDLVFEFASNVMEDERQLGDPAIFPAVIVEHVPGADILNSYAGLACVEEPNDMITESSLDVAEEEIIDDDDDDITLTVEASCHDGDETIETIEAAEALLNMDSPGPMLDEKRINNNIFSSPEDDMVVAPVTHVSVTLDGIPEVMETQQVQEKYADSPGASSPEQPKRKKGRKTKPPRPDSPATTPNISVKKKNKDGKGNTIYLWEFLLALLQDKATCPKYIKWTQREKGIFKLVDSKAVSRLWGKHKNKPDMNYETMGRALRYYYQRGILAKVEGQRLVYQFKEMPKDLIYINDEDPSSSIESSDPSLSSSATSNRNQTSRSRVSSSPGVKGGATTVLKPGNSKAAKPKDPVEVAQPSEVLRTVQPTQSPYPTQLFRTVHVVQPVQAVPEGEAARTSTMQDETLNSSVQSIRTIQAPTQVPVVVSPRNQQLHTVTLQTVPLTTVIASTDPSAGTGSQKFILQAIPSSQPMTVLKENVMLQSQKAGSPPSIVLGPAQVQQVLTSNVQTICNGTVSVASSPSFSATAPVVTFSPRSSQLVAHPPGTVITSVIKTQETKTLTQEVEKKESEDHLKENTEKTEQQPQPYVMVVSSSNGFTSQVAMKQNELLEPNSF
Procedure, shortened: as §1

EHF = target: T5, EHF (Homo sapiens, UniProt Q9NZC4 1-300); conditions: protein: recombinant; tags: N-terminal GST; dsDNA, one strand shown
T5 sequence: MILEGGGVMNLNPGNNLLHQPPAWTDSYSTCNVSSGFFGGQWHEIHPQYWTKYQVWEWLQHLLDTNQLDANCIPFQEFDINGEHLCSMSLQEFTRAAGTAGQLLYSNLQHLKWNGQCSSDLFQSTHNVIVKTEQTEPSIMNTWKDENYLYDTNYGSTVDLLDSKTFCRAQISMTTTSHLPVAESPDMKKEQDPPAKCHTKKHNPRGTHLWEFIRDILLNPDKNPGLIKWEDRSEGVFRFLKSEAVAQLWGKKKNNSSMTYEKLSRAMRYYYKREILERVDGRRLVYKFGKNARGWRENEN
Procedure, shortened: as §1

SPI1 = SPI1 (Homo sapiens, UniProt P17947 1-270); conditions: protein: recombinant; tags: N-terminal GST; dsDNA, one strand shown
Procedure, shortened: as §1

SPIB = SPIB (Homo sapiens, UniProt Q01892 1-262); conditions: protein: recombinant; tags: N-terminal GST; dsDNA, one strand shown
Chain of SPIB (Q01892 whole entry): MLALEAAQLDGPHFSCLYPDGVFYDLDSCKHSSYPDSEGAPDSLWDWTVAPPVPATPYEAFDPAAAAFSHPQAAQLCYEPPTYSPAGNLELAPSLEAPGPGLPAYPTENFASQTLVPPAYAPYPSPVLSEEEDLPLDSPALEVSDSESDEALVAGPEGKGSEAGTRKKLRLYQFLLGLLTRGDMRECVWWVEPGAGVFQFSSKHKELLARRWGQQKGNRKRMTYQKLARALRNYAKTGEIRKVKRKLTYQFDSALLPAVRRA
Procedure, shortened: as §1

ELK3 = target: T6, ELK3 (Homo sapiens, UniProt P41970 1-407); conditions: protein: recombinant; tags: N-terminal GST; dsDNA, one strand shown
T6 sequence: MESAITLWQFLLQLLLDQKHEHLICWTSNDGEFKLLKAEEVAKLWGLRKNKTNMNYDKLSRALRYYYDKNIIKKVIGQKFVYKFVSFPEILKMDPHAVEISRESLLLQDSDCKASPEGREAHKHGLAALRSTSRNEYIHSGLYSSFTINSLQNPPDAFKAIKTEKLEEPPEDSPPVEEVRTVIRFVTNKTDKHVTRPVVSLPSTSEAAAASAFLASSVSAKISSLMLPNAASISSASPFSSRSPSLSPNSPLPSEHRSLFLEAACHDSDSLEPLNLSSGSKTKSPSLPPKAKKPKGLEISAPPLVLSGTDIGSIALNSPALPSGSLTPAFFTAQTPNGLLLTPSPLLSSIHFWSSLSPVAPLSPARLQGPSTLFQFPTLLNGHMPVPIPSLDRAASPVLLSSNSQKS
Procedure, shortened: as §1

FEV = target: T7, FEV (Homo sapiens, UniProt Q99581 1-238); conditions: protein: recombinant; tags: N-terminal GST; dsDNA, one strand shown
T7 sequence: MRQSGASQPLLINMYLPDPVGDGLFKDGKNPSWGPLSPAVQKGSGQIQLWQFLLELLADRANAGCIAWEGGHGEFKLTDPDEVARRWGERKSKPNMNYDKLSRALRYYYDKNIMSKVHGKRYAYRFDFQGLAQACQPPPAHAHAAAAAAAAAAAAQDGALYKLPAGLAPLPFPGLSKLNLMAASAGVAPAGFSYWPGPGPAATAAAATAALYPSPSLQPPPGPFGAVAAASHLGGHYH
Procedure, shortened: as §1

ETV5 = ETV5 (Homo sapiens, UniProt P41161 1-510); conditions: protein: recombinant; tags: N-terminal GST; dsDNA, one strand shown
Chain of ETV5 (P41161 whole entry): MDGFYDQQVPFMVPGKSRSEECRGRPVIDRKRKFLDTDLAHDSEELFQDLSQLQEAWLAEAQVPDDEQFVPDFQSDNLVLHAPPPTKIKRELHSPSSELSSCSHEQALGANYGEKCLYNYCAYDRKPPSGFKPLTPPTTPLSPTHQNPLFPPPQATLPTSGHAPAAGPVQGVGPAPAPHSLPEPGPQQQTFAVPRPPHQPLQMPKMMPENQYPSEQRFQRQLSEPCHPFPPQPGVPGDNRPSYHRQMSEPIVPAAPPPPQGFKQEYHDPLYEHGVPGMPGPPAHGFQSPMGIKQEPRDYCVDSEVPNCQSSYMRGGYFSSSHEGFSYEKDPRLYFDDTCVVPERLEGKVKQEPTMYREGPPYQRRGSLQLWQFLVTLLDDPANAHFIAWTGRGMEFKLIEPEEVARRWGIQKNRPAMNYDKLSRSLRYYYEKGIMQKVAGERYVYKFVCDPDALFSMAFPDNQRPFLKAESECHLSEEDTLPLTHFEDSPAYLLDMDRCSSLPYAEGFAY
Procedure, shortened: as §1

HSF1 = HSF1 (Homo sapiens, UniProt Q00613 1-529); conditions: protein: recombinant; tags: N-terminal GST; chain copies: 3; dsDNA, one strand shown
Chain of HSF1 (Q00613 whole entry): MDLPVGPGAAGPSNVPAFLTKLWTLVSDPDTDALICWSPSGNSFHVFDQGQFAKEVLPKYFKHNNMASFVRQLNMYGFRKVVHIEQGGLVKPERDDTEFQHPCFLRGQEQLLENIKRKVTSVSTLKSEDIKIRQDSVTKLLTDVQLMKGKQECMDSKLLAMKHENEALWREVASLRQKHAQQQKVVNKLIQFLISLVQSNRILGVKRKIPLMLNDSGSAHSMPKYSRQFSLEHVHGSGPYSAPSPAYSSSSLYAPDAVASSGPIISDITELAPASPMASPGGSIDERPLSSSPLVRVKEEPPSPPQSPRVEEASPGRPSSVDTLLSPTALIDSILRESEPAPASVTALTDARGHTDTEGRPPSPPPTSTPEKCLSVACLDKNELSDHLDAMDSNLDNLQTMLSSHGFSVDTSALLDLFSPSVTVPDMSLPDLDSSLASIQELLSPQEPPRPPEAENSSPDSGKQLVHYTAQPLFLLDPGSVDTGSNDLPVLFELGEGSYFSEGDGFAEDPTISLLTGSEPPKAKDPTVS
Procedure, shortened: as §1

SPIC = target: T8, SPIC (Homo sapiens, UniProt Q8N5J4 1-248); conditions: protein: recombinant; tags: N-terminal GST; dsDNA, one strand shown
T8 sequence: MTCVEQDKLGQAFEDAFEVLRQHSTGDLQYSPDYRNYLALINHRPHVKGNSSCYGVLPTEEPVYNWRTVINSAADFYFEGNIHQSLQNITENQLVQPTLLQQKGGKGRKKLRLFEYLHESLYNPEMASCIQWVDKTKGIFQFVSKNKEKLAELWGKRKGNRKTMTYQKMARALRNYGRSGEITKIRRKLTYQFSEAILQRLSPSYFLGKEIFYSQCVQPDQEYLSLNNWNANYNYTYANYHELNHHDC
Procedure, shortened: as §1

ELF4 = ELF4 (Homo sapiens, UniProt Q99607 1-663); conditions: protein: recombinant; tags: N-terminal GST; dsDNA, one strand shown
Chain of ELF4 (Q99607 whole entry): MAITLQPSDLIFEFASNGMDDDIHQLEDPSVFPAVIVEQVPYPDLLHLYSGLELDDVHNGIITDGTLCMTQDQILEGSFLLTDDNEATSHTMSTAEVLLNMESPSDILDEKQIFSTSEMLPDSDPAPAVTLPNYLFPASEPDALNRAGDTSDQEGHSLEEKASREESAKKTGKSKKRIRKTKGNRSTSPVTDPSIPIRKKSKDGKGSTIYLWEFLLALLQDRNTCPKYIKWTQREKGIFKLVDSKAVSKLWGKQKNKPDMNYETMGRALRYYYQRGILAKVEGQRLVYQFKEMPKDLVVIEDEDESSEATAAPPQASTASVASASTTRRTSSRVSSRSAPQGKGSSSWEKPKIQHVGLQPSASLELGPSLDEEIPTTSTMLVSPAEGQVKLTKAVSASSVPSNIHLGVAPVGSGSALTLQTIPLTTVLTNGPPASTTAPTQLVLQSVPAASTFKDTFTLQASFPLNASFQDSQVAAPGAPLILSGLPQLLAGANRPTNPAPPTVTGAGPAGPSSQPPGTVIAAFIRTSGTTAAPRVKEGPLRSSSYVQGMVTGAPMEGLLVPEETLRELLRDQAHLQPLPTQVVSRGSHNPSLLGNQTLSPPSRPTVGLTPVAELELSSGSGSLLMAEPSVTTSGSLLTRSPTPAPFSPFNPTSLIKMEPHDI
Procedure, shortened: as §1

ELK4 = target: T9, ELK4 (Homo sapiens, UniProt P28324-2 1-405); conditions: protein: recombinant; tags: N-terminal GST; dsDNA, one strand shown
T9 sequence: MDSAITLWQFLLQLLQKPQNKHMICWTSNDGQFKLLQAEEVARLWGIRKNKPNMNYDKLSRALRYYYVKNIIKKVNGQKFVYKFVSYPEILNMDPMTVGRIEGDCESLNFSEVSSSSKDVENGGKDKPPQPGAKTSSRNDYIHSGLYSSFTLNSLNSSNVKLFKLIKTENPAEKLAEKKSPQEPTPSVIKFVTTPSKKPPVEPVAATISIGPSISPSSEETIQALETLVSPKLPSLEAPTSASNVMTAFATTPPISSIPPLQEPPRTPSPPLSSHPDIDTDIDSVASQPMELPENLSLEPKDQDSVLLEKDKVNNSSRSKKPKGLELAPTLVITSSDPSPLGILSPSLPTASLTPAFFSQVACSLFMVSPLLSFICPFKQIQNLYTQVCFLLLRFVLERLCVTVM
Procedure, shortened: as §1

ETV2 = target: T10, ETV2 (Homo sapiens, UniProt O00321 1-342); conditions: protein: recombinant; tags: N-terminal GST; dsDNA, one strand shown
T10 sequence: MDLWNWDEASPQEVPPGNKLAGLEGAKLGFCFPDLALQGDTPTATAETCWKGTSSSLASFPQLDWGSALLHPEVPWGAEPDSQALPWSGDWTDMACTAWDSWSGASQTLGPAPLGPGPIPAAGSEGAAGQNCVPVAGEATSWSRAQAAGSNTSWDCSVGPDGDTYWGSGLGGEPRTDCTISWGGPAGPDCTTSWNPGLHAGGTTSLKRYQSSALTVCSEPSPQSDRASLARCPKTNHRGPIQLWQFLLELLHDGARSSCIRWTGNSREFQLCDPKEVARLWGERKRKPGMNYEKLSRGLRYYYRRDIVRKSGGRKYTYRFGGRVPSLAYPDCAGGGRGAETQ
Procedure, shortened: as §1

ELF3 = target: T11, ELF3 (Homo sapiens, UniProt P78545 1-371); conditions: protein: recombinant; tags: N-terminal GST; dsDNA, one strand shown
T11 sequence: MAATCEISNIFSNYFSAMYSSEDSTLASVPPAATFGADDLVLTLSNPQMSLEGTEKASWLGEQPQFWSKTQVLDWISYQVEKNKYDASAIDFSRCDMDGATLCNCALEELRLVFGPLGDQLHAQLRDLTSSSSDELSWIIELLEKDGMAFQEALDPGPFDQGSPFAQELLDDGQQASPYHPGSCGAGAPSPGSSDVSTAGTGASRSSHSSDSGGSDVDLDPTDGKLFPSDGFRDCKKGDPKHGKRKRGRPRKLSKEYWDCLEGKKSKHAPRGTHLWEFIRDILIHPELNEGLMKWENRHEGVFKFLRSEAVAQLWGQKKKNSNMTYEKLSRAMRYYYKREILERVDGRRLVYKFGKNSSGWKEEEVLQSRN
Procedure, shortened: as §1

CRX = CRX (Homo sapiens, UniProt O43186 1-299); conditions: protein: recombinant; tags: N-terminal GST; dsDNA, one strand shown
Chain of CRX (O43186 whole entry): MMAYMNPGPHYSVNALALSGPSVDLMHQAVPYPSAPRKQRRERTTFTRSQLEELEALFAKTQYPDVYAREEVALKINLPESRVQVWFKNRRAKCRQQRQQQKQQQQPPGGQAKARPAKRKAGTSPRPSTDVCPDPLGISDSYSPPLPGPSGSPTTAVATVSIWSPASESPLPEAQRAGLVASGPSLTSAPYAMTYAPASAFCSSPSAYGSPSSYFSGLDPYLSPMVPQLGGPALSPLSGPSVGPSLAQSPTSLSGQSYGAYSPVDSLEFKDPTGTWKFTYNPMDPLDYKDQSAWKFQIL
Procedure, shortened: as §1

ETV1 = ETV1 (Homo sapiens, UniProt P50549 1-477); conditions: protein: recombinant; tags: N-terminal GST; dsDNA, one strand shown
Chain of ETV1 (P50549 whole entry): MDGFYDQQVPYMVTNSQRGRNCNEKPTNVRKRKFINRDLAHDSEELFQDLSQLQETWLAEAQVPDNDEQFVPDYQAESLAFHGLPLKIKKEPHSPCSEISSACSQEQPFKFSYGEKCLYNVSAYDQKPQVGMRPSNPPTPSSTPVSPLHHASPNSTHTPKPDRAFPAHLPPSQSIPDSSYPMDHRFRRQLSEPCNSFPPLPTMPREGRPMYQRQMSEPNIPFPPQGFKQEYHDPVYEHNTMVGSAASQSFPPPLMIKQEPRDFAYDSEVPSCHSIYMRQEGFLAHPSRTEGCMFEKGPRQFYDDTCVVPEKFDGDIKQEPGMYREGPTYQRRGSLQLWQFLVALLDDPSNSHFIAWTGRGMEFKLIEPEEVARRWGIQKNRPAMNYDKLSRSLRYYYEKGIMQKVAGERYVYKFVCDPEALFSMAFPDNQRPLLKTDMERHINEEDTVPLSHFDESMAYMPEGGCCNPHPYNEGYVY
Procedure, shortened: as §1

ACTTGG
binding signal (FLI1): 1.34 fold enrichment (6-mer frequency, TF over GST control) | binding signal (ELK1): 1.19 fold enrichment (6-mer frequency, TF over GST control) | binding signal (GABPA): 1.15 fold enrichment (6-mer frequency, TF over GST control) | binding signal (ERG): 1.16 fold enrichment (6-mer frequency, TF over GST control) | binding signal (ELF1): 1.34 fold enrichment (6-mer frequency, TF over GST control) | binding signal (EHF): 1.1 fold enrichment (6-mer frequency, TF over GST control) | binding signal (SPI1): 1.21 fold enrichment (6-mer frequency, TF over GST control) | binding signal (SPIB): 1.25 fold enrichment (6-mer frequency, TF over GST control) | binding signal (ELK3): 1.29 fold enrichment (6-mer frequency, TF over GST control) | binding signal (FEV): 1.17 fold enrichment (6-mer frequency, TF over GST control) | binding signal (ETV5): 1.21 fold enrichment (6-mer frequency, TF over GST control) | binding signal (HSF1): 1.09 fold enrichment (6-mer frequency, TF over GST control) | binding signal (SPIC): 1.27 fold enrichment (6-mer frequency, TF over GST control) | binding signal (ELF4): 1.31 fold enrichment (6-mer frequency, TF over GST control) | binding signal (ELK4): 1.28 fold enrichment (6-mer frequency, TF over GST control) | binding signal (ETV2): 1.15 fold enrichment (6-mer frequency, TF over GST control) | binding signal (ELF3): 1.36 fold enrichment (6-mer frequency, TF over GST control) | binding signal (CRX): 1.1 fold enrichment (6-mer frequency, TF over GST control) | binding signal (ETV1): 1.25 fold enrichment (6-mer frequency, TF over GST control)
